From PubChem BioAssay AID624160 (National Center for Advancing Translational Sciences (NCATS), 2012)
This is one part of the list. Results filed as inconclusive are left out. The source made the active and inactive calls. The call rests on the fitted dose curve; in most records, active means well fitted inhibition curve with a large enough effect; inconclusive means small, poorly fitted or top-dose-only effect; inactive means no such curve, though single readings can be large or run the other way.

What follows are compounds tested against Histone-lysine N-methyltransferase 2A (Homo sapiens) (UniProt Q03164) (assay: qHTS Fluorescence Polarization (FP) Assay for Inhibitors of MLL CXXC domain - DNA interaction: Fluorescein FP). Conditions: MLL CXXC-DNA binding.
Chain of Histone-lysine N-methyltransferase 2A (Homo sapiens) (Q03164 whole entry, looked up, the tested form may be a part): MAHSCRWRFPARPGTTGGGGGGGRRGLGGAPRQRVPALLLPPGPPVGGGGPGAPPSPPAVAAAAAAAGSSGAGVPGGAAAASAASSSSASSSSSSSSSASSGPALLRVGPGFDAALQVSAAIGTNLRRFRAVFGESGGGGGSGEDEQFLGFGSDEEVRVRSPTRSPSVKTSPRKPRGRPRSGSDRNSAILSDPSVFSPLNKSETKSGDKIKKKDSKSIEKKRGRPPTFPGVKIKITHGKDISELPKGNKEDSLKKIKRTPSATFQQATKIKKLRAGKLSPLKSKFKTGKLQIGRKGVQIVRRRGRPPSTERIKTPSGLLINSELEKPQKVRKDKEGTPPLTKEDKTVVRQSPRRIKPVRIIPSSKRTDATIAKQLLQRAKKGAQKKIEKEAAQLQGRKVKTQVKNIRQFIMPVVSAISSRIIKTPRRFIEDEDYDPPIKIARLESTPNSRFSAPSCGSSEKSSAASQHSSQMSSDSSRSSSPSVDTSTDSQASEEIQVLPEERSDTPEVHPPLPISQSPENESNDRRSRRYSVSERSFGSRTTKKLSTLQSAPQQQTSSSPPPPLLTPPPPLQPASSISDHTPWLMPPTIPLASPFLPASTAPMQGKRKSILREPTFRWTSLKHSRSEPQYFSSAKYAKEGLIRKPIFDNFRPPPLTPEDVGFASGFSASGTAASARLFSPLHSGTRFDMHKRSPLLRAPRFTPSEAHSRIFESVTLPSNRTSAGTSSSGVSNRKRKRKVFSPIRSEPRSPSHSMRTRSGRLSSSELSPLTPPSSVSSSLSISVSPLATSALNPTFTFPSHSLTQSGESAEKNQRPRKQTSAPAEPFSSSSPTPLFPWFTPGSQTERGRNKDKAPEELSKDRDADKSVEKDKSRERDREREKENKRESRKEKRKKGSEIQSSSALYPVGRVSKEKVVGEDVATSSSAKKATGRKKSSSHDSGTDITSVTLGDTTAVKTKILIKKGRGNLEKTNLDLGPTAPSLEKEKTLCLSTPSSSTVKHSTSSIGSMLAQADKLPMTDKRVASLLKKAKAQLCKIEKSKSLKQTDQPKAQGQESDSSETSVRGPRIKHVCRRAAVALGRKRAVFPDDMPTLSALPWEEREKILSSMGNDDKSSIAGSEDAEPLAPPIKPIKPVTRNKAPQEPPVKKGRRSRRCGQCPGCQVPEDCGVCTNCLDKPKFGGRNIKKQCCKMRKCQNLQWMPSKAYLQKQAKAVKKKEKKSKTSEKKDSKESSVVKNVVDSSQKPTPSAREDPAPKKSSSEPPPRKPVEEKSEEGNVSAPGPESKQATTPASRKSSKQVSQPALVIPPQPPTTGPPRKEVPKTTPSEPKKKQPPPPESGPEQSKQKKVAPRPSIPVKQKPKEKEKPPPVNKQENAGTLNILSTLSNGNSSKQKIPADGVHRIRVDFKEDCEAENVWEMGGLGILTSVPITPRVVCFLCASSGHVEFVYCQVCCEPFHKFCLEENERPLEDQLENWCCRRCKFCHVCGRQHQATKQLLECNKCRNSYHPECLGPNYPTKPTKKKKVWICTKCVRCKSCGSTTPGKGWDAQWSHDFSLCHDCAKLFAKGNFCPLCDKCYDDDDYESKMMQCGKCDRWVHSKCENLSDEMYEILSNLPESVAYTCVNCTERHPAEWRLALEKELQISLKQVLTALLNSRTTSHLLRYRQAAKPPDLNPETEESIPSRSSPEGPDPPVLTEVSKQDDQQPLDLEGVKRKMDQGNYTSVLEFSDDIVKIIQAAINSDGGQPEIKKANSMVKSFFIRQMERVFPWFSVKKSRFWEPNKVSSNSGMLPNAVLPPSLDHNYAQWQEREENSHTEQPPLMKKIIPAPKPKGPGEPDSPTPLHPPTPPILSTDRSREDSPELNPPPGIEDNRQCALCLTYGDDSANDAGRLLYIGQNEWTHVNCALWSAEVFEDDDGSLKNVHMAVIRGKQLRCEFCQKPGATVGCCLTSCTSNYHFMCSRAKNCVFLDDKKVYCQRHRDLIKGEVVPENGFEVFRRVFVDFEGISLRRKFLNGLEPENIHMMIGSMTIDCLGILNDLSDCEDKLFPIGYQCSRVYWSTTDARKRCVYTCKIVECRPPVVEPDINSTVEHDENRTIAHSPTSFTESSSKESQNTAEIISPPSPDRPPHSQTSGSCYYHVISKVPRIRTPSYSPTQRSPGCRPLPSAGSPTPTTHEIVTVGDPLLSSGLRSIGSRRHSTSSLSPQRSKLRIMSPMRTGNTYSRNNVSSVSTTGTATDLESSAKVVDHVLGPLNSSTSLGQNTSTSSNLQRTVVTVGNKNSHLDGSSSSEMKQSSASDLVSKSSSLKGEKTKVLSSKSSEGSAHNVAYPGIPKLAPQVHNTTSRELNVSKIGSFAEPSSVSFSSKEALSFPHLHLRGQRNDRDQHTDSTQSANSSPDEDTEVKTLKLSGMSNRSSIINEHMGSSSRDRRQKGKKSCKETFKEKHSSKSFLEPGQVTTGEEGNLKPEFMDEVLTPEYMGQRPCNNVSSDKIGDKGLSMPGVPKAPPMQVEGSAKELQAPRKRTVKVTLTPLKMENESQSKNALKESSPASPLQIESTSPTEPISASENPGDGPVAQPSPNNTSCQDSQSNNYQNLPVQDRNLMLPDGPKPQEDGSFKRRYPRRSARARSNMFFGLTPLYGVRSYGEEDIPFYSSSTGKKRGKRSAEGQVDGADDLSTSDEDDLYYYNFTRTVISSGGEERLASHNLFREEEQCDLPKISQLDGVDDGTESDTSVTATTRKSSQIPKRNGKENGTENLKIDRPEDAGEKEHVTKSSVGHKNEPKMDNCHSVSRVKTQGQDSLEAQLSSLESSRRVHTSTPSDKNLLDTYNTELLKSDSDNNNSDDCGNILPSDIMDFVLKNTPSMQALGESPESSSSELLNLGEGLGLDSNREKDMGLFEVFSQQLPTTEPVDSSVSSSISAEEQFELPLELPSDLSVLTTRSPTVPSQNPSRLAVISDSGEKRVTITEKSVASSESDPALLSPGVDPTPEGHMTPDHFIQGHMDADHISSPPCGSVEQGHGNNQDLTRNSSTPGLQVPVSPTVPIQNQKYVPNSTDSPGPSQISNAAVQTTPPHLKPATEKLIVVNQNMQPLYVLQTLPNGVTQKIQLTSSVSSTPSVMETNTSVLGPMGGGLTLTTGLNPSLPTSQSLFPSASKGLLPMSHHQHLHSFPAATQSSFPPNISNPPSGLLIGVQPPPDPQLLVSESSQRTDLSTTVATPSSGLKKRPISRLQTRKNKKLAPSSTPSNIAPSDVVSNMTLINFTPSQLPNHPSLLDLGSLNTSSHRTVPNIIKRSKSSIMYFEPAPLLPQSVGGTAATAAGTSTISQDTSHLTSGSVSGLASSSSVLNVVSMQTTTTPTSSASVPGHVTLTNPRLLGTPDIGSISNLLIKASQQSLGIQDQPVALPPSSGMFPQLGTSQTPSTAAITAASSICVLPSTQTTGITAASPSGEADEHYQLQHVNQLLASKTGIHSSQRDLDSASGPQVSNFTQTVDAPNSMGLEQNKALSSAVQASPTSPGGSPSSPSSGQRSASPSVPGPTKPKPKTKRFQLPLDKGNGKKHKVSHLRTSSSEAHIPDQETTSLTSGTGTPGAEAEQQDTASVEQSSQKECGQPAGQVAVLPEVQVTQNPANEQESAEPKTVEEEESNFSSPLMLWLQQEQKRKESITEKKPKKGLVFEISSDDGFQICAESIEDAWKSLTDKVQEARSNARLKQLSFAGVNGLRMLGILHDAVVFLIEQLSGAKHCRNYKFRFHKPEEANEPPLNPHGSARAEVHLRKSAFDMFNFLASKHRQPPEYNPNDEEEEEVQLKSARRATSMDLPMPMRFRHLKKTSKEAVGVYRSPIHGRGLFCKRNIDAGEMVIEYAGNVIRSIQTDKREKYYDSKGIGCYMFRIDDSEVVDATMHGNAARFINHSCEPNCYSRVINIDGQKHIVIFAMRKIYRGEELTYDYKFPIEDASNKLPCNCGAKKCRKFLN
Source text: The MLL (Mixed Lineage Luekemia) gene is involved in chromosomal translocation that results in either acute lymphoid leukemia (ALL) or acute myeloid leukemia (AML). Chromasomal translocation of MLL gene is responsible for the fusion of N-terminal MLL to more than 60 different partner genes in frame. Many of the MLL partner genes contain transcription activation domains or function as transcriptional activators. Despite the heterogeneity of fusion partners, the N-terminus of MLL fusion proteins always consists of the N-terminal menin binding motif and the CXXC domain. The MLL-CXXC domain specifically recognizes unmethylated CpG sequences of the HOX-A gene. Disruption of the MLL-CXXC and HOX-A gene interaction leads to down regulation of HOX-A gene expression and may potentially reverse leukemogenesis. We have miniaturized and optimized an in-vitro assay to screen for inhibitors of the MLL-CXXC domain and HOX-A DNA interaction, which could have utility in MLL fusion leukemias.
This is a hit validation assay that tests this hits identified in the primary screen in this secondary screen, using flurescein FP as a read-out.
NIH Molecular Libraries Probe Production Network [MLPCN]
NIH Chemical Genomics Center [NCGC]
PI Name: John Bushweller, University of Virgina
The affinity purified MLL-CXXC domain, unlabeled HOX-A9 DNA strand, fluorescein (FLSN) labeled HOX-A9 DNA strand were kindly supplied by the laboratory of Dr. John Bushweller, University of Virginia. All reagents were stored in single use aliquots at -80C.
Assay buffer: 50 mM TRIS-HCl pH 7.5, 50 mM NaCl, 1 mM DTT. Add 0.05% BSA prior to reaction setup.
1.Dispense 1 ul of a 7 uM MLL-CXXC solution prepared in assay buffer into column 1-48.
2.Transfer 23 nl of compounds and unlabeled HOX-A9 per well.
3.Incubate for 5 minutes at ambient.
4.Dispense 1ul of a 50 nM FLSN-HOX-A9 solution prepared in assay buffer into columns 1-48
5.Centrifuge for 30 seconds at 1000 RPM.
6.Incubate for 30 minutes at ambient.
7.Read using the Envision reader fluorescent polarization protocol.
Further: nearly all actives have a fitted effect of over 80% in size.
Potency means the concentration at half of the fitted maximal effect.

Potency, active:
CCOC(=O)/C(N=Nc1cc(C(=O)O)cc(C(=O)O)c1)=C(\O)CCl 6.33 µM
COc1cc(/C=C2/C(=O)NN(c3ccc(F)cc3)C2=O)cc([N+](=O)[O-])c1O 71.1 µM
COc1ccc(S(=O)(=O)/N=C2\C=C(NS(=O)(=O)c3ccccc3)C(=O)c3ccccc32)cc1 50.3 µM
O=C1NN(c2ccccc2)C(=O)/C1=C/c1ccc(-c2cccc(C(=O)O)c2)o1 100 µM
COc1ccc(-c2onc3ccc(C(C)=O)cc23)cc1 10 µM
